Data on 58 compounds can be found in ChEMBL document CHEMBL4513216, “Probing the Open Global Health Chemical Diversity Library for Multistage-Active Starting Points for Next-Generation Antimalarials” (ACS Infect Dis, 2020).

Screen size: about 65,000 compounds; about 2,100 (3.2%) showed an effect of 50% or more. The median lay at about -52%. Many of the other results were omitted from the sample, so strong results are more common in it than they were.

The test system of the test is Plasmodium falciparum. Description: Screen against P. falciparum Asexual Blood Stage (ABS), at 5uM. The format is functional, Dd2. The conditions noted are these: tested at 5 uM.
Turning to `COc1ccccc1-c1nccnc1C1CCN(C(C)=O)CC1`, the INHIBITION is -20.5%. In the case of `Cn1nc(COCC2CC2)c2c1CCN(Cc1cccs1)C2`, the INHIBITION was -41.4%. `O=C(c1ccncc1F)N1Cc2nc(COCC3CC3)oc2C1`: the INHIBITION was -37.7%. `NCC1Cc2cc(-c3cnccn3)cc(Cl)c2O1` (stereo not drawn): the INHIBITION was -13.4%.

Turning to `NCC1Cc2cc(-c3cncc(C(=O)N4CCOCC4)n3)cc(Cl)c2O1` (stereo not drawn), the INHIBITION was -15.2%. Under `Cc1ncc(CN2CCOCC2)c2cc(C(=O)c3ccc(Br)cc3)oc12` stands -2.54%; under `Cn1ccc(C(=O)NCc2cccc(NC(=O)C3CCC3)c2)cc1=O`, -218%. Under `CNC(=O)c1cccc(CNC(C)c2cc(Cl)ccc2OC)c1` (stereo not drawn) stands -5.94%; under `COc1ccccc1NCc1cscn1`, -46.4%; under `CCn1cc(CN2CCCC(c3[nH]ncc3-c3ccc(F)cc3)C2)cn1` (stereo not drawn), 60.9%. Turning to `CN(C)CC(=O)N1C[C@@H]2CC[C@H](Oc3ccccc3)[C@@H]2C1`, the INHIBITION turned out to be 61.8%. For `FC(F)c1nnc2ccc(N3CCC4(CCOC4)C3)nn12` (stereo not drawn), the INHIBITION was -52.7%. Regarding `COc1ncccc1CNCc1c(C(C)C)nn(C)c1Cl`, the INHIBITION is 51.7%. As for `N#Cc1cccc(NC(=O)C2CCCN2c2nccs2)c1` (stereo not drawn), the INHIBITION is recorded as 58.1%. In the case of `CCOC(=O)[C@]12CCCN(Cc3cccs3)C[C@H]1CN(C(C)C)C2`, the INHIBITION is listed as 9.63%.

For the compound `Cc1cc(C)n(CC(C)Nc2nc(C)nc3c2CCNC3)n1` (stereo not drawn), the INHIBITION is 2.63%. The result for `Cc1cnn(C2CCCN(C(=O)c3cccc4c3OCO4)C2)c1` (stereo not drawn) reads -116%; that for `COc1ccc(CCNC(=O)C(C)Nc2ccc(C)c(C)c2)cc1` (stereo not drawn), -52%.

On to `CCOc1ccc(C(=O)Nc2c(C)nc3ccccn3c2=O)cc1`, for which the INHIBITION is -144%. As for `COc1ccccc1OC1CN(C(=O)C(c2ccc(F)cc2)N(C)C)C1` (stereo not drawn), the INHIBITION worked out at 3.3%.

Take `CC(C)(C)n1ncc2c1CCCC2NCc1cccc2c1OCCO2` (stereo not drawn): the INHIBITION was found to be 61.5%. Turning to `Cc1cccc(CN2CCOC(C)(C(=O)N3CCOCC3)C2)n1` (stereo not drawn), the INHIBITION is -28.9%. Under `CN(CCc1ccccn1)Cc1nccn1Cc1ccccc1` stands 57.9%; under `CCC(Nc1ccc(CCN2CCCCC2)cc1)C(N)=O` (stereo not drawn), 1.58%. On to `CCNC(=O)[C@@H]1C[C@@H](N)CN1Cc1ccc(Sc2ccc(C)cc2)o1`, for which the INHIBITION is on record as 63.9%. Consider `Cc1cc(N2CCC(Cc3ncccn3)C2)ncn1` (stereo not drawn), for which the INHIBITION is reported as -89.6%. `Cc1cc(CNc2cccc(Cl)c2C)no1`: the INHIBITION worked out at 54.3%. As for `CS(=O)(=O)N1C[C@H]2CC[C@@H](C1)N(C/C=C/c1ccc(F)cc1)C2`, the INHIBITION stood at -43.1%. On to `CC(NCCn1cccn1)c1cc(F)ccc1F` (stereo not drawn), for which the INHIBITION was 0.681%.

With `O=C(c1n[nH]c(=O)c2ccccc12)N1CCC(O)(CN2CCOCC2)C1` (stereo not drawn), the INHIBITION was -74.2%. On to `O=C1N(Cc2cccc(F)c2F)CCCC1(O)CNCc1ccccn1` (stereo not drawn), for which the INHIBITION stood at 4.26%. With `CCN(CC)S(=O)(=O)c1ccc(CNc2cc(C)nc(C)n2)cc1`, the INHIBITION is on record as -79.3%. In the case of `O=C(CCc1ccccc1F)NS(=O)(=O)c1ccc2c(c1)OCCO2`, the INHIBITION was -17.8%.

As to `Cc1ccsc1CN(CCN(C)C)Cc1ccccn1`, the INHIBITION stood at 58.9%. As to `CC(C(=O)Nc1ccccc1F)S(C)(=O)=O` (stereo not drawn), the INHIBITION is recorded as -75.4%. For the compound `CN(CCc1ccncc1)Cc1nccn1Cc1ccccc1`, the INHIBITION was 42.2%.

On to `c1cncc(-c2noc(CNCC3CCCN3c3cccnn3)n2)c1` (stereo not drawn), for which the INHIBITION was -92.3%. Turning to `CN1C(=O)CC[C@@H]2[C@H]1CCN2S(=O)(=O)c1cccs1`, the INHIBITION is recorded as 47.1%. Regarding `C=C(C)COc1cccc(C(=O)NC(C)c2nnn[nH]2)c1` (stereo not drawn), the INHIBITION is -109%.

For the compound `Cc1cnn(C2CCCN(C(=O)c3cccc(Cn4ccnc4)c3)C2)c1` (stereo not drawn), the INHIBITION is recorded as -112%. With `O=C(NC1CCNC1)C1(N2CCCCC2)Cc2ccccc2C1` (stereo not drawn), the INHIBITION is 33.8%. With `CCCn1ccnc1CN1CCCC(O)(CN(C)C)CC1` (stereo not drawn), the INHIBITION was -44.8%.

As for `CCN1C[C@@H]2CN(S(=O)(=O)c3cccs3)C[C@@H]2C1=O`, the INHIBITION worked out at 64.6%.

On to `c1cncc(COCc2nnc3n2CCN(Cc2ccco2)C3)c1`, for which the INHIBITION was -119%. `c1coc(COCc2ncn3c2CN(Cc2cccs2)CCC3)c1`: the INHIBITION was -87%. With `COc1cc(F)ccc1-c1cc(N)ccn1`, the INHIBITION was found to be 52.7%.

For the compound `Brc1cccnc1OC1CCNCC1`, the INHIBITION was 35.5%.

On to `CCc1c(-c2ccccc2)nc2c(c(C)c(C)n2CCN(C)C)c1N`, for which the INHIBITION amounted to 67.6%.

As to `N[C@H]1CN(S(=O)(=O)c2cccnc2)C[C@@H]1C1CC1`, the INHIBITION was -59.9%. Under `CCc1c(C)sc2c1c(N)nc(=O)n2CCCN(C)C` stands -147%; under `Nc1nc2c(c(NC(Cn3cccn3)c3ccccc3)n1)CCNCC2` (stereo not drawn), -40.8%.

On to `Cn1cc(CCC(=O)N2C[C@@H]3CC[C@H]2CN(Cc2ccccc2)C3)cn1`, for which the INHIBITION is reported as 14.3%.

For `CCn1cc(NC(=O)CN2CCC(Oc3ccc(F)cc3)CC2)c(C)n1`, the INHIBITION is -33.8%. As to `COCCNc1ccc(-c2noc([C@@H]3CCCN3)n2)cn1`, the INHIBITION turned out to be 39.8%. For `Cn1ncc2c(NCCC34CCCN3CCC4)nc(C3CCCC3)nc21`, the INHIBITION turned out to be 63.3%. Consider `CC(NCc1ccc(C(C)(C)C)cc1)c1ccc(S(C)(=O)=O)cc1` (stereo not drawn), for which the INHIBITION was -7.37%.

As to `CC(C)c1n[nH]c(C(=O)Nc2ccncc2)c1Br`, the INHIBITION was found to be -163%. The result for `OCCN1CCN(Cc2cnc3c(-c4ccccc4)cnn3c2)CC1` reads 20.3%.
